# High-throughput results (PubChem BioAssay)
# Hits are enriched below; roughly 19% of the tested compounds scored in any of these assays.
# KB-V1 MDR tox: qHTS assay for MDR1-selective chemotherapeutics: Primary screen using the drug-selected MDR subline cells KB-V1. KB-V1 MDR cells viability, CellTiter-Glo, 72 h. 400,000 compounds, 3.4% hits. Potency, µM (doses to about 46.1 µM), actives largely listed as cytotoxic; note: nearly all actives have a fitted effect of over 60% in size
#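 Compound-treated KB-V1 multidrug-resistant cells, 72 h, 37 degrees C; viability by CellTiter-Glo. Fitted qHTS curves give the values.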
# DT40 TDP1 no CPT: qHTS for Inhibitors of human tyrosyl-DNA phosphodiesterase 1 (TDP1): qHTS in cells in absence of CPT | DT40 Tdp1-/- hTDP1 cells, no CPT, ATP luminescence, 48 h | Potency, µM (titrated, usually from 46.2 µM), for inactives: top-dose activity change, negative = growth inhibition, hits mostly inhibitors | 420,000 compounds, 15% hits | AID 686978, 2013; note: nearly all actives have a fitted effect of over 55% in size
#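 Camptothecin absent (DMSO only). Human TDP1-complemented DT40 knockout cells, 400 cells/well, 37 °C for minimum 48 hr; ATP measured via CellTiter-Glo, 30 min dark incubation, luminescence.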
# HT1080 IDH1KD tx: qHTS for induction of synthetic lethality in tumor cells producing 2HG: qHTS for the HT-1080-IDH1KD cell line; HT-1080 IDH1 knockdown viability, ATP luminescence, 48 h; Potency, µM (top dose mostly 46.1 µM), for inactives: at the top dose activity, negative = toxicity, hits mostly cytotoxic; 360,000 compounds, 2% hits; AID 686971, 2013;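 note: 0% = DMSO wells and -100% = cell-free medium wells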
#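 Luminescent ATP read-out (CellTiter-Glo, 10 min at room temperature) after 48 h compound exposure at 37 °C gave viability of IDH1-knockdown HT-1080 cells. Activity was normalised to DMSO and cell-free wells, then fitted as concentration-response curves.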
# DT40 TDP1 CPT: qHTS for Inhibitors of human tyrosyl-DNA phosphodiesterase 1 (TDP1): qHTS in cells in presence of CPT | chicken DT40 Tdp1-/-;hTDP1 cells + 20 nM CPT, ATP luminescence, 48 h | 420,000 compounds, 12% hits | Potency, µM (highest dose often 46.2 µM), for inactives: top-dose activity change, negative = growth inhibition, actives largely listed as inhibitors; note: nearly all actives have a fitted effect of over 55% in size
#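 Chicken DT40 Tdp1-/- cells stably complemented with human TDP1 were seeded at 400 cells/well in medium containing 20 nM camptothecin, exposed to pin-transferred compounds, and grown at 37 °C for at least 48 hr. Viability was read as ATP luminescence.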
# HT1080NT lethal: qHTS for induction of synthetic lethality in tumor cells producing 2HG: qHTS for the HT-1080-NT fibrosarcoma cell line; HT-1080-NT fibrosarcoma viability, CellTiter-Glo ATP luminescence, 48 h; Potency, µM (titrated, usually from 46.1 µM), inactives show at the top dose activity, negative = less viability, hits mostly cytotoxic; 360,000 compounds, 1.6% hits; AID 686970, 2013;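 note: NT is the 2HG producing partner of a matched IDH1 knockdown line; 0% = DMSO-treated cells and -100% = media-only wells without cells; nearly all actives have a fitted effect of over 55% in size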
#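 HT-1080-NT; 750 cells/well; 5% FBS RPMI; 48 h compound, 37 degrees C; CellTiter-Glo luminescence; curve fitting and curve-class assignment.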
# KB-3-1 tox: qHTS assay for MDR1-selective chemotherapeutics: Primary screen using the parental adenocarcinoma cell KB-3-1 | KB-3-1 viability, CellTiter-Glo ATP luminescence, 72 h | Potency, µM (doses to about 46.1 µM), usual class: cytotoxic | 400,000 compounds, 1.4% hits; note: nearly all actives have a fitted effect of over 60% in size
#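 Here the drug-naive KB-3-1 line serves as comparator for MDR sub-line selectivity; cells received compound titrations, 72 h at 37 °C, then CellTiter-Glo readout.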
# The depositor's hits bear a star; i = inactive; ? = inconclusive; nt = not tested or not shown; [ ] = remark or other dose. Calls come from the whole dose curve; as a rule, active = well fitted curve in the direction sought with a large enough effect; inconclusive = small, poorly fitted or top-dose-only effect, or another doubt; inactive = no such curve, though single readings can be large; an effect the other way counts as inactive or inconclusive. Unless noted, % is set by controls: 0 for no effect and ±100 for the full control effect; potency is the fitted concentration of half-maximal effect.
SMILES,KB-V1 MDR tox,DT40 TDP1 no CPT,HT1080 IDH1KD tx,DT40 TDP1 CPT,HT1080NT lethal,KB-3-1 tox
Cc1ccc(C)c(NC(=O)CSc2nnc(CNC(=O)c3ccccc3)n2-c2ccccc2)c1,i,-22%,nt,10%,nt,i
c1ccc2c(Nc3ccc4c(c3)OCCO4)c3c(nc2c1)CCCC3,?,16µM*,?,4.6µM*,16µM*,i
CCC(C(=O)OCC(=O)c1c(N)n(CC(C)C)c(=O)n(C)c1=O)c1ccccc1 (configuration not stated),?,23µM*,-20%,21µM*,-6%,?
N#Cc1c(Nc2cccc(F)c2)sc(C(=O)c2ccc(Cl)cc2)c1N,i,nt,nt,nt,nt,i
Cc1ccc(S(=O)(=O)N2CCC(C(=O)NCC(C)(C)N3CCOCC3)CC2)c(C)c1,i,-7%,0%,-3%,2%,i
CCCCN(C=O)c1c(CC)nc2c(OCc3ccc(Cl)cc3)cccn12,?,23µM*,?,18µM*,?,?
CCCCn1c2nc3ccccc3nc2c2c(=O)n(C(C)CC)cnc21 (configuration not stated),i,23µM*,-2%,10µM*,-2%[9.24 µM],i
C=CCc1cccc(/C=N/NC(=O)c2ccccc2Br)c1O,i,?,?,?,?,?
O=C(CC[C@H]1O[C@@H](n2ccc(=O)[nH]c2=O)[C@H](O)[C@@H]1O)NCC(c1ccccc1)c1ccccc1,i,-16%,17%,-3%,13%,i
COc1ccccc1CNC(=O)Cn1c(=O)oc2ccccc21,i,-19%,nt,-1%,nt,i
O=C(Nc1c2c(nc3ccccc13)CCCC2)c1cccc([N+](=O)[O-])c1,i,-29%,-17%,-6%,-6%,?
O=C(c1cccc(S(=O)(=O)N2CCc3ccccc32)c1)N1CCN(c2ccccn2)CC1,?,23µM*,9.2µM*,?,?,6.5µM*
CCc1cccc(NC(=O)c2ccc3c(c2)c(C)c(C)n3Cc2ccc(F)cc2)c1,i,?,nt,15µM*,nt,i
CS(=O)(=O)N(CCCC(=O)N1CCCCCC1)c1cccc(Cl)c1,?,1%,1%,-1%,-2%,i
Cc1ccc(-c2noc(CN(C(=O)c3ccc(C(C)(C)C)cc3)C(C)C)n2)cc1,i,?,nt,?,nt,i
CCCCC[C@@H](C)N1C[C@H](COCc2ccccc2)Oc2cc(N3CCC[C@H]3COC)ccc2S1(=O)=O,?,6.5µM*,-4%,5.8µM*,0%,i
CCN1C(C(=O)c2ccccc2)=C(OC(=O)C(C)C)c2ccccc2S1(=O)=O,?,5.2µM*,nt,6.5µM*,nt,?
Cc1ccc(OCc2cc(C(=O)N3CCCC3)no2)cn1,i,?,-1%,-30%,-6%,?
CCNc1nc2c(c(=O)n(Cc3ccccc3)c(=O)n2C)n1Cc1ccccc1,i,?,?,?,-15%,i
Cc1cccc(C)c1-n1nnnc1C(c1ccnc2ccccc12)N1CCN(C/C=C/c2ccccc2)CC1 (configuration not stated),?,8.2µM*,?,9.2µM*,?,?
Cc1c(OCC(F)(F)F)ccnc1CSc1nc2ccccc2[nH]1,?,23µM*,-28%,?,-20%,i
CCc1nc2nc(C)cc(Nc3ccc(Br)cc3F)n2n1,i,?,nt,16µM*,nt,i
Cc1ccc(CC(=O)Nc2ccc3c(c2)N(C)C(=O)c2ccccc2S3)cc1,18µM*,?,nt,?,nt,i
Cc1ccc2[nH]c(=O)c3cc(C(=O)NCCN4CCN(C)CC4)sc3c2c1,?,-20%,0%,-20%,-3%,i
COC(=O)[C@]12CCCCC=C1N(CCC1=CCCCC1)C(=O)[C@H](CC(=O)N1CCN(C(=O)c3ccco3)CC1)C2,i,26µM*,-17%,?,-14%,i
SMILES,KB-V1 MDR tox,DT40 TDP1 no CPT,HT1080 IDH1KD tx,DT40 TDP1 CPT,HT1080NT lethal,KB-3-1 tox
Cc1cccc(N2CCN(C(=O)c3sc4nc5n(c(=O)c4c3C)CCC5)CC2C)c1 (configuration not stated),i,13µM*,nt,16µM*,nt,i
CCOc1cc(N2CCOCC2)c(OCC)cc1NC(=O)[C@H](C)N1C(=O)C2CC=CCC2C1=O (some centres not stated),?,12µM*,10%,-3%,9%,i
COc1ccc(C)cc1NC(=O)COC(=O)c1ccc(OCc2ccc(Cl)cc2Cl)c(OC)c1,i,16µM*,6%,18µM*,3%,i
Oc1cc(-n2cccn2)c(O)cc1-n1cccn1,i,4.1µM*,8%,5.8µM*,1%,i
Cc1ccc(S(=O)(=O)c2nc(-c3ccccc3)oc2N2CCCCCC2)cc1,i,21µM*,nt,23µM*,nt,i
Clc1ccc(-c2csc(-c3nc(-c4ccc(Br)s4)cs3)n2)cc1,i,-7%,nt,4%,nt,?
Cc1nc2sc(C)c(C)n2c(=O)c1S(=O)(=O)N1CCN(c2ccccc2F)CC1,i,?,nt,-28%,nt,i
O=C(O)c1ccccc1C(=O)NCC(O)COCC1CC=CCC1 (configuration not stated),i,-30%,3%,-1%,3%,i
CN1OC[C@@H]2CN(C(=O)CCc3ccccc3)[C@H](c3ccc(N4CCCCC4)cc3)C[C@@H]21,?,?,12%,?,3%,i
COC(=O)[C@@]12C[C@@H](CC(=O)NCc3cccs3)C(=O)N(Cc3cccc4ccccc34)C1=CCC(C)(C)C2,16µM*,?,?,?,?,?
Cc1cc(C)cc(NC(=O)c2ccc([N+](=O)[O-])o2)c1,13µM*,6.5µM*,16µM*,7.3µM*,?,?
O=C(Nc1cccc(S(=O)(=O)N2CCCC2)c1)c1cc(S(=O)(=O)N2CCOCC2)ccc1F,i,-10%,-3%,?,-3%,i
Cc1[nH]c2ccc(-c3nnc(SCC(=O)NCc4ccco4)n3Cc3ccccc3)cc2c1C,i,23µM*,-27%,?,?,?
